Active and inactive are the calls of the source.
What was measured:
[1] = biological target: Albumin (Bos taurus) (UniProt P02769); assay: bovine serum albumin binders on microarray, profiling panel, artefact control for SMM control protein annotation, biochemical, small-molecule microarray, Alexa647 label, 635/667 nm fluorescence (AID 1118); conditions: BSA-A647 binding, fluorescence 635 nm, higher = more signal;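 also: score merges 667 nm emission intensity and signal-to-noise per printed compound spot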
[2] = small-molecule microarray binders of probe aXIP, primary screen, biochemical, NeuroSMM set, 635/667 nm fluorescence (AID 1119); conditions: higher = more signal, called active from +8 up or from −8 down;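 also: probe is the protein aXip251-270 applied at 1 µg/mL to compound-printed slides; binding of probe to printed compounds measured as 667 nm fluorescence plus signal to noise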
[3] = small-molecule binders of probe aNOTCH3, primary screen, biochemical, small-molecule microarray, 635/667 nm fluorescence (AID 1120); conditions: higher = more signal;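 also: probe is a biotin-tagged antibody raised against NOTCH3 rather than NOTCH3 protein; score merges spot fluorescence near 667 nm with spot signal to noise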
[4] = small-molecule binders of probe aNOTCH2, primary screen, biochemical, small-molecule microarray, 635/667 nm fluorescence (AID 1121); conditions: higher = more signal;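 also: score merges feature fluorescence read at 667 nm with its signal to noise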
[5] = biological target: Carbonic anhydrase 2 (Homo sapiens) (UniProt P00918); assay: CAII small-molecule binders, profiling panel, biochemical, small-molecule microarray, Alexa647-labelled CAII (AID 1122); conditions: CAII-A647 binding fluorescence, higher = more signal
[6] = COS7 lysate on small-molecule microarray, probe aHis, 635 nm (AID 1123); conditions: COS7 cell lysate, fluorescence, higher = more signal;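 also: z-score combines 667nm fluorescence intensity with signal-to-noise per printed compound spot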
[7] = compound binding in COS7 lysate, probe aLAP1, primary screen, cell lysate, small-molecule microarray (AID 1124); conditions: probe aLAP1, fluorescence, higher = more signal;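 also: lysate comes from COS7 cells expressing LAP1 and is applied at 0.3 µg/mL; score merges spot fluorescence near 667 nm with signal-to-noise over triplicate slides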
[8] = test system: Sam68 (KHDRBS1); assay: Sam68 small-molecule binders, primary screen, biochemical, small-molecule microarray, 635 nm fluorescence (AID 1125); conditions: small-molecule microarray binding, higher = more signal;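 also: score merges 667 nm channel intensity with signal to noise over triplicate slides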
[9] = test system: Chordin-like protein 2 (CHRDL2); assay: CHRDL2 small-molecule binders, primary screen, biochemical, small-molecule microarray, 635 nm fluorescence (AID 1126); conditions: small-molecule microarray binding, fluorescence 635 nm; higher = more signal;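 also: printed compound slides probed with Chrdl2 protein at 4 µg/mL for 1 h at 4 C; score merges 667 nm emission intensity with signal to noise over three replicate slides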
[10] = biological target: Concanavalin-A (Canavalia ensiformis) (UniProt P02866); assay: ConA small-molecule binders, primary screen, artefact control for SMM control protein annotation, biochemical, small-molecule microarray, Alexa647 label, 635 nm (AID 1127); conditions: ConA-A647 binding fluorescence, higher = more signal;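 also: z combines 667 nm emission intensity with signal-to-noise across three replicate slides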
[11] = anti-His antibody binders, primary screen, artefact control for SMM control protein annotation, biochemical, small-molecule microarray, 635 nm fluorescence (AID 1128); conditions: anti-His Alexa647 antibody binding, higher = more signal;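 also: score merges feature fluorescence with signal-to-noise for each printed compound spot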
[12] = test system: Human papillomavirus type 1a E7 protein (residues 1-88); assay: HPV1a E7 small-molecule binders, primary screen, biochemical, small-molecule microarray, residues 1-88, 635 nm (AID 1129); conditions: small-molecule microarray binding, fluorescence 635 nm; higher = more signal
[13] = biological target: Focal adhesion kinase 1 (Homo sapiens) (UniProt Q05397); assay: small-molecule microarray binders of FAK, primary screen, biochemical, 635/667 nm fluorescence, BSA, DTT (AID 1130); conditions: PTK2 binding, 635 nm fluorescence, higher = more signal;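 also: composite of spot emission at 667 nm and signal to noise over triplicate slides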
[14] = test system: Fibrinogen (Alexa647-labelled); assay: fibrinogen binders on compound microarrays, profiling panel, artefact control for SMM control-protein annotation, biochemical, small-molecule microarray, 635/667 nm fluorescence (AID 1131); conditions: fibrinogen-A647 binding fluorescence, higher = more signal;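 also: z-score merges 667 nm fluorescence with per-spot signal-to-noise over triplicate slides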
[15] = biological target: Follistatin (Homo sapiens) (UniProt P19883); assay: follistatin binders on small-molecule microarrays, primary screen, biochemical, small-molecule microarray, 635/667 nm fluorescence (AID 1132); conditions: FST binding, 635 nm fluorescence, higher = more signal
[16] = biological target: Fibroblast growth factor 2 (Homo sapiens) (UniProt P09038); assay: FGF2 binders on small-molecule microarrays, primary screen, biochemical, small-molecule microarray, 635/667 nm fluorescence (AID 1133); conditions: small-molecule microarray binding, FGF2, fluorescence 635/667; higher = more signal
[17] = mitochondrial membrane potential change in A549 cells, profiling panel, cell-based, JC-1 fluorescence, basal, 24 h, 100 nL (AID 1138); conditions: higher = more signal;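 also: A549 lung adenocarcinoma cells under basal conditions with no added stimulus; test concentration not given here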
[18] = test system: Lefty1; assay: Lefty1 binders on small-molecule microarrays, primary screen, biochemical, small-molecule microarray, 635/667 nm fluorescence (AID 1139); conditions: small-molecule microarray binding, fluorescence 635/667; higher = more signal
[19] = test system: wheat germ agglutinin (Triticum aestivum), Alexa647-labelled; assay: wheat germ agglutinin binders on compound microarrays, profiling panel, artefact control for SMM control-protein annotation, biochemical, small-molecule microarray, 635/667 nm fluorescence (AID 1140); conditions: WGA-A647 binding, 635 nm fluorescence, higher = more signal;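 also: score merges 667 nm feature emission with signal to noise over triplicate slides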
[20] = biological target: Luciferin 4-monooxygenase (Photinus pyralis) (UniProt P08659); assay: firefly luciferase enzyme inhibitors, primary screen, biochemical, luminescence, purified enzyme, 2006 set (AID 1141); conditions: SteadyGlo luminescence, 30 min, higher = more signal, called active from +8 up or from −8 down;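 also: cell-free assay with purified firefly luciferase at 100 ng per well in PBS; test concentration not given here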
Chain of Luciferin 4-monooxygenase (Photinus pyralis) (P08659 whole entry, looked up): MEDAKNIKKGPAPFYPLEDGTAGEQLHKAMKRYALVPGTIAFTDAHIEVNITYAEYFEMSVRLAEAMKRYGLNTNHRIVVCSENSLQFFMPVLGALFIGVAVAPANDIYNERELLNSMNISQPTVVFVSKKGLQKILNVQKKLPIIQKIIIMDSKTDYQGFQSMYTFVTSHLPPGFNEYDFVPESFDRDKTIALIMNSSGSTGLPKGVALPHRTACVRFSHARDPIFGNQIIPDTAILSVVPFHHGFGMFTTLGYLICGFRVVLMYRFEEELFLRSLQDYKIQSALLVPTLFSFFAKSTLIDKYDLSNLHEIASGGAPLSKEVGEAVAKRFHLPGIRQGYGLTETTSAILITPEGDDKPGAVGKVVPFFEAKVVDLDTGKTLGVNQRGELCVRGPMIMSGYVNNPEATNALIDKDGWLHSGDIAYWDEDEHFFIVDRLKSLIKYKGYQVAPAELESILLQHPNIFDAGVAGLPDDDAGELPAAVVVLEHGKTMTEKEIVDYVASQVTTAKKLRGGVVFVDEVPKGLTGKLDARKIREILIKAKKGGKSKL

Chain of Fibroblast growth factor 2 (Homo sapiens) (P09038 whole entry, looked up): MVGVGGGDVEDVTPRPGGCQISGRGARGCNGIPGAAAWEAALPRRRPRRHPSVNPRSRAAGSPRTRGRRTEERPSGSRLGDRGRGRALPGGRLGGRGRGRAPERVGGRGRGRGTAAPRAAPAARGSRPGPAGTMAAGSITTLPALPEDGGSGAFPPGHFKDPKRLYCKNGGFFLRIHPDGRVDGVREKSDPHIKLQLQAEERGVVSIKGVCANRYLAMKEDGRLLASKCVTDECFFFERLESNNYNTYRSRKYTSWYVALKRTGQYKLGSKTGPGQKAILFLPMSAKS
Chain of Focal adhesion kinase 1 (Homo sapiens) (Q05397 whole entry, looked up): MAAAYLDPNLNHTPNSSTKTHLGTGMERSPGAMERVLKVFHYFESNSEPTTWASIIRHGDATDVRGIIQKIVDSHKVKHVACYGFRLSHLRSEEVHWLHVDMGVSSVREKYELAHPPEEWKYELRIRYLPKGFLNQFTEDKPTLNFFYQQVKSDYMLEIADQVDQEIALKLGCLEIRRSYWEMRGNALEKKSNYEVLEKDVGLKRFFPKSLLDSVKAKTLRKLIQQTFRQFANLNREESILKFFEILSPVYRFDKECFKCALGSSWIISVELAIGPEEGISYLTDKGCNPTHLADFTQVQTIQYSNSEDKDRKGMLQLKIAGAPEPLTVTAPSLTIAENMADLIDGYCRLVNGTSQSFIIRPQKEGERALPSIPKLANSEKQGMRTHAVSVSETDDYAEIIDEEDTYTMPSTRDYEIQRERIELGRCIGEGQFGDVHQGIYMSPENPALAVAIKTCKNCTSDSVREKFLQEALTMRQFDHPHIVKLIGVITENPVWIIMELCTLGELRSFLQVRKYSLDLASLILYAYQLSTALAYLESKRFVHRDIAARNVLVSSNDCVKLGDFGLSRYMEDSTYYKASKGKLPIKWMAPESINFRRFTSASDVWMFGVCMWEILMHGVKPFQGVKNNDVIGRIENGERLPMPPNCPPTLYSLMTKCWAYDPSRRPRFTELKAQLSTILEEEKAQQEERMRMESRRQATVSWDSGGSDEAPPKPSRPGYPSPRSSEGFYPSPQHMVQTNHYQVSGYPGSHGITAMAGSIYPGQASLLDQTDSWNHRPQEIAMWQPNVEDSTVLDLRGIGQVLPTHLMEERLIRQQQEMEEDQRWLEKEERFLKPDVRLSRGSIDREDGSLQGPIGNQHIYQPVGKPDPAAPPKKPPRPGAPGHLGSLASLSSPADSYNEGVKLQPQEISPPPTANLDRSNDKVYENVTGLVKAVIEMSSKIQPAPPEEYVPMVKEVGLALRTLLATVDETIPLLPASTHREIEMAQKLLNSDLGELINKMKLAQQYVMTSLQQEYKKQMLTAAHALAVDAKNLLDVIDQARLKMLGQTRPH
Chain of Albumin (Bos taurus) (P02769 whole entry, looked up): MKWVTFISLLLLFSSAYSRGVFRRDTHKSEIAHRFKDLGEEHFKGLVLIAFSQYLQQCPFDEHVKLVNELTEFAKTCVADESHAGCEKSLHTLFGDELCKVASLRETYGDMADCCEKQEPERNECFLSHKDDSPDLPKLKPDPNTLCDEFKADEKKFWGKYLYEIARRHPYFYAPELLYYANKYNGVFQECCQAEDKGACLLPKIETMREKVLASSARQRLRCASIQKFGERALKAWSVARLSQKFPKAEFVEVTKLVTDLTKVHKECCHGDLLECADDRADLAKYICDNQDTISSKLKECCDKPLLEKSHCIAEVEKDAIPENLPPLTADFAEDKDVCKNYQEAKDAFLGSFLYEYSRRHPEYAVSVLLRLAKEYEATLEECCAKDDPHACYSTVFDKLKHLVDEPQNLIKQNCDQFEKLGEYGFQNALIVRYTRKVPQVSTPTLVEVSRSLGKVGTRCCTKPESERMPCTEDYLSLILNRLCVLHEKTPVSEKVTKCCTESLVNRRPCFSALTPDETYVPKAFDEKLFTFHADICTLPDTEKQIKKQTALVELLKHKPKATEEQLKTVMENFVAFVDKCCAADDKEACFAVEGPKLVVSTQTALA
Chain of Concanavalin-A (Canavalia ensiformis) (P02866 whole entry, looked up): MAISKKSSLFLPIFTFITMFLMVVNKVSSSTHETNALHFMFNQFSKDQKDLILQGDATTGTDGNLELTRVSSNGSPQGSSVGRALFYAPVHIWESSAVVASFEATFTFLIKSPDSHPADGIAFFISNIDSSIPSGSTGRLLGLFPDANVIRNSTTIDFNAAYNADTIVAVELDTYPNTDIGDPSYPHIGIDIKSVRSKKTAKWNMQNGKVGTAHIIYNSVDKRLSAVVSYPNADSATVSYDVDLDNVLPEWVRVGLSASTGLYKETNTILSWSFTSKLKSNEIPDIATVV
Chain of Follistatin (Homo sapiens) (P19883 whole entry, looked up): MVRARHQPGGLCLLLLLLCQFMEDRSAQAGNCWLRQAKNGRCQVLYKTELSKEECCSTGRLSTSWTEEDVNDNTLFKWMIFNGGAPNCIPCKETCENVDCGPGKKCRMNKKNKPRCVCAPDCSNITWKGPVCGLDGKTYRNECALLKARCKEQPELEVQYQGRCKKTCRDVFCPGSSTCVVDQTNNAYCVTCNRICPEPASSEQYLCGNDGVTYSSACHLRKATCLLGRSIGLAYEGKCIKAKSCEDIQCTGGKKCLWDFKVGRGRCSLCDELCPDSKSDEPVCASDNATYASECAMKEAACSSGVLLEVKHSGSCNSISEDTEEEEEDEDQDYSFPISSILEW

| Compound | composite z-score [1] | composite Z-score [2] | composite z-score [3] | composite z-score [4] | composite z-score [5] | composite z-score [6] | composite z-score [7] | composite z-score [8] | composite z-score [9] | composite z-score [10] | composite z-score [11] | composite z-score [12] | composite z-score [13] | composite z-score [14] | composite z-score [15] | composite z-score [16] | z-score [17] | composite z-score [18] | composite z-score [19] | z-score [20] |
| --- | --- | --- | --- | --- | --- | --- | --- | --- | --- | --- | --- | --- | --- | --- | --- | --- | --- | --- | --- | --- |
| C=C[C@H](C)[C@H](OC(=O)Nc1ccc(SC)cc1)c1ccc(OCCO)cc1 | 0.548 | 2.78 (inactive) | -0.0647 | -0.0533 | 0.575 | 2.19 | 0.277 | 1.06 | 0.516 | 1.04 | 0.677 | 1.05 | 0.0085 | 0.519 | 0.376 | 1.2 | -1.38 | 0.427 | 1.07 | -7.94 (inactive) |
| CC1=C2[C@@H](CCc3ccccc3)OB(O)C[C@@H]2[C@@H]2C(=O)N(Cc3ccccc3)C(=O)[C@@H]2C1 | 0.415 | 0.831 (inactive) | -0.145 | -0.0735 | 0.585 | 0.328 | -0.294 | 0.227 | 0.226 | 0.948 | 0.0349 | 0.55 | -0.0683 | 0.987 | 0.946 | 0.33 | 0.758 | 0.388 | 0.505 | -0.653 (inactive) |
| COc1ccc([Si](C)(C)[C@H]2[C@H](CC(=O)N3CCC[C@H]3CO)O[C@@]3(C(=O)N(Cc4ccc(N5CCOC5=O)cc4)c4ccccc43)[C@@H]2C)cc1 | -0.195 | -0.0549 (inactive) | 0.336 | -0.075 | 0.364 | 1.89 | 0.145 | 1.34 | 0.731 | 0.618 | 2.43 | 1.18 | 0.395 | 0.692 | 1.34 | 1.56 | 2.59 | 1.16 | 0.697 | 0.31 (inactive) |
| O=C(c1ccccc1)N1C(=O)[C@]2(Cc3ccccc31)N=C(c1ccc(OCCCO)cc1)O[C@@H]2c1ccccc1 | 0.462 | -0.129 (inactive) | 0.0691 | -0.0928 | 0.204 | 2.7 | 0.356 | 1.29 | 0.371 | 1.13 | 1.87 | 1.23 | 0.677 | 0.965 | 1.24 | 0.944 | -2.12 | 0.764 | 0.305 | -1.33 (inactive) |
| COc1ccc(CCNC(=O)[C@@H]2c3ccccc3C(=O)N(C3CCCCC3)[C@H]2c2ccc(CO)cc2)cc1 | -0.295 | 0.0861 (inactive) | -0.119 | -0.0317 | 0.608 | 2.15 | 0.922 | 0.508 | -0.524 | 0.802 | 1.01 | 0.883 | 1.19 | 0.144 | 0.441 | 1.74 | -0.263 | -0.359 | 0.771 | -0.323 (inactive) |
| C=CCC(OC(C)=O)[C@@H]1[C@@H](N(Cc2ccc(-c3cccc(C(F)(F)F)c3)o2)C(=O)c2ccc(-c3ccccc3)cc2)c2cc(OCCCO)ccc2N1C(=O)Cc1ccc2ccccc2c1 (stereo not given in full) | -0.124 | -0.274 (inactive) | -0.149 | -0.11 | -0.177 | 0.453 | -0.039 | -0.421 | -0.353 | -0.0333 | -0.0298 | -0.504 | 0.0827 | 0.229 | 0.438 | -0.482 | 0.0819 | -0.175 | -0.0916 | 0.429 (inactive) |
| NC(=O)[C@@]1(Cc2ccccc2)COC(c2ccc(OCCCO)cc2)=N1 | 0.456 | 0.08 (inactive) | -0.0647 | 0.513 | 0.815 | 2.91 | -0.238 | -0.442 | -0.165 | -0.978 | 1.19 | -0.974 | 0.0264 | -0.979 | -0.0248 | 0.387 | -0.244 | 0.0016 | 0.523 | -4.28 (inactive) |
| CCCC=C(CCC)[C@@H](NC(=O)c1cccs1)c1ccc(C(=O)OC)cc1 | -0.0481 | 0.0599 (inactive) | 1.29 | 0.728 | 0.0222 | 0.0362 | -0.0022 | -0.411 | 0.513 | 0.588 | 0.196 | 0.741 | 0.205 | 0.686 | 0.816 | 1.13 | 0.733 | -0.223 | -0.119 | 2.23 (inactive) |
| COc1ccc([Si](C)(C)[C@@H]2[C@@H](CCO)O[C@]3(C(=O)N(Cc4ccccc4)c4ccc(NC(=O)[C@H](C)O)cc43)[C@H]2C)cc1 | 0.0962 | -0.0289 (inactive) | 0.147 | -0.106 | 0.377 | 1.2 | 0.515 | 1.29 | 0.448 | 1.14 | 0.888 | 1.21 | 1.04 | 0.851 | 1.2 | 0.462 | -0.955 | 1.29 | 0.417 | 0.265 (inactive) |
| COc1cc2c(cc1O)C(c1ccc(CN3CCCC3)cc1)N(Cc1cc3c(cc1Br)OCO3)CC2 (stereo not given) | 0.905 | 0.0698 (inactive) | -0.0089 | -0.102 | 0.891 | 0.796 | 0.119 | -0.521 | -0.0867 | 0.655 | -0.381 | -0.367 | 0.171 | 0.516 | 0.0395 | -0.73 | 1.11 | -0.268 | 0.688 | -1.37 (inactive) |
| COc1cccc(C)c1NC(=O)O[C@H]1[C@H](OC(=O)Nc2ccccc2-c2ccccc2)[C@H](OC(=O)Nc2ccccc2-c2ccccc2)[C@@H](OC)O[C@@H]1CO | 0.816 | 0.497 (inactive) | 0.233 | 0.0149 | 0.434 | 0.947 | 0.429 | 1.29 | 0.494 | 1.15 | 0.528 | 1.22 | 0.588 | 0.974 | 1.35 | 0.79 | -0.41 | 0.906 | 0.79 | -0.33 (inactive) |

— PubChem BioAssay
